Laboratory results published in PubChem BioAssay AID504834 (National Center for Advancing Translational Sciences (NCATS), 2011).
Hit rate of the full screen: of about 320,000 compounds, about 22,000 (6.9%) were called active. Another 27% or so got no clear call; they are omitted. Calls follow the shape of the dose curve; as a rule, active = well fitted inhibition curve with a large enough effect; inconclusive = small, poorly fitted or top-dose-only effect, or another doubt; inactive = no such curve, though single readings can be large or run the other way. Many of the other results were omitted from the sample, so actives are more common in it than they were.

experiment: Primary qHTS for delayed death inhibitors of the malarial parasite plastid, 96 hour incubation; details: P. falciparum luciferase reporter growth; series mostly up to 28.7 µM; activity change, negative = inhibition: at the top concentration
How it was run: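 Readout is luminescence from an integrated firefly luciferase in P. falciparum. Red cells, 2% hematocrit and 0.05% parasitemia final, were cultured with compound through two parasite generations (96 hours) at 37 C, 5% CO2.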
% is scaled to controls: 0 for no effect and ±100 for the full control effect; potency is read from the fitted curve at half-maximal effect.

SMILES | activity change, negative = inhibition | Potency
COc1cccc(NC(=O)N2CCCC2C(=O)NC2CCCCC2)c1 (stereo unspecified) | -1.78% (inactive) | 
Cc1ccc(S(=O)(=O)c2nc(NCCCn3ccnc3)sc2Cl)cc1 |  | 6.57 µM (active)
Cn1c2c(c(=O)n(C)c1=O)[C@@H]1c3c(ccc4ccccc34)OC[C@@H]1CO2 | 43% (inactive) | 
Cc1no[n+]([O-])c1COc1ccccc1/C=C1\NC(=S)NC1=O |  | 10.4 µM (active)
Cn1c(=O)[nH]c(=O)c2c1nc(N1CCCCCC1)n2CC(=O)c1ccccc1 | -12.3% (inactive) | 
COc1ccc(CCN2CNc3c(c(=O)n(C)c(=O)n3C)C2)cc1OC |  | 13.1 µM (active)
Cc1cccc(NS(=O)(=O)c2ccc(C(=O)NCC(C)(C)N3CCOCC3)cc2)c1C | 0.321% (inactive) | 
COc1cccc(/C=C2/SC(=S)N(CC(=O)NC3C=CS(=O)(=O)C3)C2=O)c1 (stereo unspecified) | 37.3% (inactive) | 
CC[C@]1(O)CC2CN(CCc3c([nH]c4ccccc34)[C@@](C(=O)OC)(c3cc4c(cc3OC)N(C=O)[C@H]3[C@@](O)(C(=O)OC)[C@H](OC(C)=O)[C@]5(CC)C=CCN6CC[C@]43[C@@H]65)C2)C1 (stereo partly specified) |  | 0.262 µM (active)
COc1cc([C@H](Cc2ccccc2)NC(C)=O)oc(=O)c1 |  | 2.94 µM (active)
O=C(Cn1cnc2ccccc21)Nc1ccccc1-c1ccccc1 | -28.3% (inactive) | 
CC(NC(=O)COc1ccc(-c2ccccc2)cc1)C1CCCO1 (stereo unspecified) | 38.1% (inactive) | 
Cc1nn(Cc2ccccc2)c(C)c1C(=O)NCCCN1CCCC1=O | 7.34% (inactive) | 
COc1cc2ccccc2cc1C(=O)Nc1ccc(S(=O)(=O)Nc2cc(C)on2)cc1 | 64.4% (inactive) | 
Cc1cccc(C)c1NC(=O)CSc1ccc([N+](=O)[O-])cn1 | -13.6% (inactive) | 
CC(=O)c1ccc(NC(=O)CCNS(=O)(=O)c2cc(Br)cnc2N)cc1 | 20.4% (inactive) | 
Cn1c(=O)c2c(nc(Br)n2CCSc2nc3ccccc3o2)n(C)c1=O | 21.3% (inactive) | 
CCN(CC)C(=O)C1CCC(C)(C(=O)O)C1(C)C (stereo unspecified) | -17% (inactive) | 
Cc1ccc(NC(=O)CN(C)C(=O)Cn2nnc(-c3ccccc3)n2)cc1 | 28% (inactive) | 
CC(C)CC(=O)Nc1nnc(S(=O)(=O)N(C)c2ccc(Cl)cc2)s1 | 0% (inactive) | 
N#C/C(=C/c1ccc(Cl)cc1)NC(=O)c1ccccc1 |  | 3.7 µM (active)
CC1CC1C(=O)OCC(=O)Nc1cccc(F)c1 (stereo unspecified) | -4.3% (inactive) | 

SMILES | activity change, negative = inhibition | Potency
O=C(/C=C/c1ccccc1[N+](=O)[O-])NCC1CCCO1 (stereo unspecified) | 0% (inactive) | 
O=C(Cc1ccsc1)N1CCN(S(=O)(=O)c2cc(C(F)(F)F)cc(C(F)(F)F)c2)CC1 | -43.5% (inactive) | 
O=C(Nc1cccc(-c2nc3ccccc3[nH]2)c1)c1ccc(C(=O)Nc2cccc(-c3nc4ccccc4[nH]3)c2)cc1 |  | 0.37 µM (active)
CC(C)c1nnc(NC(=O)C2CC(=O)N(CCc3ccc(F)cc3)C2)s1 (stereo unspecified) | 19.1% (inactive) | 
O=C(CN1CCc2cc3c(cc2C1)OCCCO3)Nc1ccccc1 | 47.6% (inactive) | 
COc1cccc(-n2c(=S)sc3c(=O)n(-c4ccccc4C)c(SCC(=O)O)nc32)c1 | 23.6% (inactive) | 
Cc1ccc(S(=O)(=O)N2CC(=O)Nc3ccccc32)cc1C |  | 13.1 µM (active)
O=C(N1CCOCC1)N(Cc1ccccc1)c1ccccn1 | 2.7% (inactive) | 
Cc1cc([N+](=O)[O-])c(-c2ccc(/C=N/n3cnnc3)o2)cc1Cl | 7.67% (inactive) | 
COc1ccc2[nH]c(=O)c(C3c4cc(OC)c(OC)cc4CCN3C(=O)c3ccco3)cc2c1 (stereo unspecified) | 14.7% (inactive) | 
COc1ccc(Cl)cc1C(=O)NCc1cn(C)nc1C | 24.3% (inactive) | 
COC(=O)c1cc(S(=O)(=O)N2CCC(C(N)=O)CC2)oc1C | 5.4% (inactive) | 
Cc1ccc(S(=O)(=O)NNC(=O)/C=C/c2cccc(F)c2)cc1 | 1.02% (inactive) | 
COc1ccc(-n2nc(C(=O)NCC(=O)N3CCC(C(N)=O)CC3)c3ccccc3c2=O)cc1OC | 32% (inactive) | 
CC(C)=N/N=C1/NC(=O)C(Cc2ccccc2)S1 (stereo unspecified) | 252% (inactive) | 
O=C(O)c1ccc2c(=O)n3c(nc2c1)/C(=C/c1ccc(Cl)c([N+](=O)[O-])c1)CC3 | -21.2% (inactive) | 
OC1CCCN(c2ncnc3c2nnn3Cc2c(F)cccc2Cl)C1 (stereo unspecified) | 45.1% (inactive) | 
O=C(c1cc(-c2ccco2)nc2ccccc12)N(Cc1nnc(-c2ccc(Cl)cc2)o1)C1CC1 |  | 2.08 µM (active)
CCn1c(SCC(=O)NC2CC2)nnc1-c1ccccn1 | 1.07% (inactive) | 
O=C(NNc1c2ccccc2nc2ccccc12)c1cc2ccccc2cc1O |  | 3.7 µM (active)
Cc1ccc(S(=O)(=O)CC(=O)Nc2nnc(C)s2)cc1 | -3.54% (inactive) | 
Cc1cc(N2CCN(c3ccc(F)cc3)CC2)n2ncnc2n1 | 33.7% (inactive) | 

SMILES | activity change, negative = inhibition | Potency
COc1ccc(C2CC(c3cccs3)=NN2C(=O)CSc2nnc(N)s2)cc1OC (stereo unspecified) |  | 10.4 µM (active)
CC(C)Cc1nnc(NC(=O)CCc2ccccc2)s1 | -25% (inactive) | 
CC(=O)Nc1ccc(S(=O)(=O)Nc2ccc(N3CCOCC3)c(F)c2)cc1 | -18.2% (inactive) | 
CCOc1ccc(S(=O)(=O)N2CCC(C(=O)NCc3ccccn3)CC2)cc1Cl | -3.21% (inactive) | 
COc1ccccc1-c1cnn2c(N3CCOCC3)cc(C)nc12 | 136% (inactive) | 
NC(=O)CC(NC(=O)Cc1ccc(Br)cc1)c1ccc(NC2CC3CCC2C3)c([N+](=O)[O-])c1 (stereo unspecified) |  | 11.7 µM (active)
CCC(=O)N1CCc2cc(S(=O)(=O)NC(C(=O)N3CCc4ccccc4C3)C(C)C)ccc21 (stereo unspecified) | -1.47% (inactive) | 
C/C(=N\Nc1nncc2ccccc12)c1ccc(Cl)c([N+](=O)[O-])c1 | 64.3% (inactive) | 
CCOC(=O)C1(S(=O)(=O)c2ccc(Cl)cc2)CCN(Cc2ccccc2)CC1 |  | 2.94 µM (active)
O=C(NCCSc1ncc(-c2ccccc2)[nH]1)c1ccco1 | 15% (inactive) | 
CC(NC(=O)C1CCC(CNc2c(N3CCOCC3)c(=O)c2=O)CC1)c1ccccc1 (stereo unspecified) |  | 13.1 µM (active)
O=C(/C=C/c1ccccc1[N+](=O)[O-])OCC(=O)N1CCCC1 | 4.58% (inactive) | 
CCCCN(C(=O)C1=NN(c2cc(C)ccc2C)C(=O)CC1)c1c(N)n(CCC)c(=O)[nH]c1=O | -27.3% (inactive) | 
Cc1cc(NS(=O)(=O)c2ccccc2)no1 | 42.6% (inactive) | 
CCOC(=O)Cc1csc(NC(=O)CSc2nnc(-c3cccnc3)n2Cc2ccco2)n1 | 4.98% (inactive) | 
COc1ccccc1N1CCN(C(=O)C2Cc3ccccc3CN2C(=O)c2ccco2)CC1 (stereo unspecified) | -15.4% (inactive) | 
CCOC(=O)C(C)Sc1nc2ccccc2c(=O)n1CC1CCCCC1 (stereo unspecified) |  | 11.7 µM (active)
Cc1ccc(NS(=O)(=O)c2ccc3c(c2)NC(=O)CO3)cc1 | 42.8% (inactive) | 
COC(=O)c1ccccc1NC(=O)CSc1nnnn1C | -13.6% (inactive) | 
O=C(COC(=O)c1ccccc1C(=O)N1CCN(c2ccccc2)CC1)NCc1ccccc1 | -13.9% (inactive) | 
O=C1N[C@@H](Cc2ccccc2)C(=O)N2[C@H]1C[C@]1(Br)c3ccccc3N(S(=O)(=O)c3ccccc3)[C@H]21 | -39.5% (inactive) | 
c1ccc(NCc2cccc3ccccc23)nc1 | -21% (inactive) | 

SMILES | activity change, negative = inhibition | Potency
Cc1cc(-c2ccc(/C=N/n3cnnc3)o2)c([N+](=O)[O-])cc1C | 7.32% (inactive) | 
O=C(NCc1cccnc1)c1cc(S(=O)(=O)N2CCOCC2)c(Cl)cc1Cl | 2.43% (inactive) | 
O=C(CN1CCN(c2ccc(Cl)cc2)CC1)c1ccccc1 | -0.965% (inactive) | 
O=C(NCCO)C(=O)NCC(c1ccc2c(c1)OCO2)N1CCN(c2ccc(F)cc2)CC1 (stereo unspecified) | 3.63% (inactive) | 
Cc1cccc([C@@H]2[C@@H]3C(=O)N(C)C(=O)[C@@H]3[C@@H]3C(=O)Nc4ccccc4C(=O)N23)c1 | 35.7% (inactive) | 
CCOC(=O)c1nnn2c1nc(N1CCN(c3ccccc3)CC1)c1ccccc12 |  | 2.62 µM (active)
Cn1c(CO)cnc1SCc1ccccc1 | 33.8% (inactive) | 
CN1CCN(S(=O)(=O)c2ccc(Nc3ccc(F)cc3)nc2)CC1 | -23.9% (inactive) | 
Cc1ccc(NC(=O)CSc2nn3c(=O)c(C)nnc3s2)cc1Cl |  | 9.28 µM (active)
CCOC(=O)CSc1nnc(NC(=O)C2CC(=O)N(c3ccc(F)cc3)C2)s1 (stereo unspecified) |  | 14.7 µM (active)
O=C(O)CCn1c(Cc2ccccc2)nc2ccccc21 | -16.9% (inactive) | 
Cc1ccc(CNC(=O)[C@@H](NC(=O)Cc2ccccc2)C(C)C)cc1 | 37.8% (inactive) | 
Cc1ccc(C2Nc3ccccc3C(=O)N2CCN2CCNC2=O)cc1 (stereo unspecified) | -0.318% (inactive) | 
CCn1c(SCC(=O)NC2CC2)nnc1-c1ccncc1 | 30.7% (inactive) | 
CCOc1ccc(-n2c(SCC(=O)NC3CCS(=O)(=O)C3)nnc2-c2cccnc2)cc1 (stereo unspecified) | 10.7% (inactive) | 
COc1ccc(C(=O)Oc2ccc(-c3nnco3)cc2)cc1S(=O)(=O)N1CCOCC1 | 22.5% (inactive) | 
CC(=O)c1cccc(NC(=O)C2CCCN(S(=O)(=O)c3cccc4nonc34)C2)c1 (stereo unspecified) | 5.63% (inactive) | 
CC(NC(=O)C(=O)Nc1nccs1)c1ccccc1 (stereo unspecified) | 17.2% (inactive) | 
CC(C)CNS(=O)(=O)c1ccc(C(=O)Nc2ccc3c(c2)OCO3)cc1 | 0.709% (inactive) | 
CCN(CC)c1ccc(C(=O)N/N=C(\C)c2cccc(OC)c2)cc1 | -11.7% (inactive) | 
C/C(=C/c1ccccc1)C(=O)N1CCN(c2ccccc2)CC1 | -16% (inactive) | 
NS(=O)(=O)c1ccc(NC(=O)/C=C/c2ccccc2Cl)cc1 |  | 10.4 µM (active)

SMILES | activity change, negative = inhibition | Potency
O=c1cc(CSc2ccccn2)nc(N2CCN(c3ccccc3)CC2)[nH]1 | -8.4% [at 5.75 µM] (inactive) | 
Cc1ccc(S(=O)(=O)Oc2ccc(/C=N/NC(=O)c3ccncc3)cc2)cc1 | 40.8% (inactive) | 
COc1ccc(-n2ncc3c2CC(C)(C)CC3NC(=O)CCc2c(C)noc2C)cc1 (stereo unspecified) | -29.9% (inactive) | 
Nc1nonc1-n1nnc(C(=O)N/N=C/c2ccc(Cl)cc2)c1-c1ccc2c(c1)OCO2 |  | 0.0657 µM (active)
COc1ccc(Cl)cc1S(=O)(=O)Nc1cccc(C(=O)O)c1 |  | 10.4 µM (active)
OCCN1CCN(c2nnc(-c3ccccc3)c3ccccc23)CC1 | -3.39% (inactive) | 
NCC(=O)c1cccc2ccc[n+]([O-])c12 | 36.4% (inactive) | 
Cc1ccc(N=C2SCCCN2C(=O)c2cccc(N3C(=O)CCC3=O)c2)cc1Cl | -0.425% (inactive) | 
O=C1CCN(CCc2ccccc2)CCN1CCOc1ccccc1 | 9.44% (inactive) | 
CC(CC(=O)Nc1cc(C(F)(F)F)ccc1Cl)c1ccccc1 (stereo unspecified) | 4.23% (inactive) | 
O=C(COC(=O)CNC(=O)C1CCCCC1)NCc1ccccc1 | 24.4% (inactive) | 
CC(C)[C@H](NC(=O)N1CCn2c1nc1ccccc12)C(=O)NC1CC1 | -13% (inactive) | 
COc1ccccc1OC(=O)c1ccc(C)c(S(=O)(=O)N2CCOCC2)c1 | 26.4% (inactive) | 
COc1cc(N2C(=O)CSC2=S)cc(OC)c1OC | 8.02% (inactive) | 
COc1cc(OC)cc(-c2cc3nc(C4CCN(C(=O)OC(C)(C)C)CC4)cc(=O)n3[nH]2)c1 |  | 1.65 µM (active)
O=S(=O)(Nc1ccccc1)c1ccc(NS(=O)(=O)c2cccs2)cc1 | 409% (inactive) | 
O=C(CS(=O)(=O)c1cn(Cc2ccc(Cl)cc2)c2ccccc12)N1CCOCC1 |  | 8.28 µM (active)
CC(=O)Nc1ccc(NC(=O)C(C)OC(=O)C2CC(=O)N(CCc3ccccc3)C2)cc1 (stereo unspecified) | 0.835% (inactive) | 
